LYPLA1 inh = LYPLA1 inhibitors, primary screen, counter-screen for PME1 inhibitor project, biochemical, fluorescence polarization, FP-Rh probe ABPP. 0.16% of 320,000 active. inhibition, % at 5.9 µM. recombinant LYPLA1. Acyl-protein thioesterase 1 (Homo sapiens), O75608;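 active means inhibition above the mean of all tested compounds plus 3 SD, set per campaign, cut at about 14% in these data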;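 further: inhibitors block serine hydrolase probe labeling of LYPLA1 so polarization falls; 0% = enzyme with DMSO and 100% = wells lacking LYPLA1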
Target sequence (O75608 whole entry, looked up): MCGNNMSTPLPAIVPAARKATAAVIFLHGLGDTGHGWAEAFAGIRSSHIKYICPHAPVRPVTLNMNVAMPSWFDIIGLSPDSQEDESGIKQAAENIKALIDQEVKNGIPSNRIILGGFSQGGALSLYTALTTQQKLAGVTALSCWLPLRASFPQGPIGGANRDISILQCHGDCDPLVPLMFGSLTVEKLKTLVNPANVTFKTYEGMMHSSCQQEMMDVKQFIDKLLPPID
GSTO1 counter = inhibitors of recombinant GSTO1, primary screen, counter-screen for RBBP9 inhibitor project, biochemical, fluorescence polarization | activity-based probe fluorescence polarization | AID 1974, 2009 | inhibition, % at 5.96 µM | Glutathione S-transferase omega-1 (Homo sapiens), P78417 | 1.1% of 300,000 active;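 active means inhibition above the campaign mean inhibition plus 3 SD, cut at about 35% in these data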;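 further: 0% = GSTO1-1 with DMSO and 100% = wells lacking GSTO1-1 enzyme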
Target sequence (P78417 whole entry, looked up): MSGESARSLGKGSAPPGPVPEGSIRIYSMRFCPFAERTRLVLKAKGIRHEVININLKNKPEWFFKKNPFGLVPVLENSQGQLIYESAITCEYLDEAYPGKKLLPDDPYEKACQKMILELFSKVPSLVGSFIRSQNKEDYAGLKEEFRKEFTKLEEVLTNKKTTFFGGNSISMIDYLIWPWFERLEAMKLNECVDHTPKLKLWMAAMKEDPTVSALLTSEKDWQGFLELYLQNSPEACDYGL
LYPLA2 counter = LYPLA2 inhibitors, primary screen, counter-screen for PME1 inhibitor project, biochemical, fluorescence polarization, FP-Rh probe ABPP. Acyl-protein thioesterase 2 (Homo sapiens), O95372. recombinant LYPLA2. inhibition, % at 5.9 µM. 0.38% of 320,000 active. AID 2177, 2009;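 active means inhibition above the screen-wide mean plus 3 SD, limit set per campaign, cut at about 26% in these data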;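 further: 0% = LYPLA2 with DMSO and 100% = wells lacking LYPLA2 enzyme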
PAD4 inh = human PAD4 inhibitors, primary screen, biochemical, fluorescence polarization, 1536-well format. Protein-arginine deiminase type-4 (Homo sapiens), Q9UM07. recombinant PAD4, RCA probe fluorescence polarization. inhibition, % at 6.36 µM. 0.41% of 330,000 active;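 active means percent inhibition above a cutoff equal to the mean of all tested compounds plus 3 SD, cut at about 15% in these data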;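 further: 0% = PAD4 with RCA probe and DMSO and 100% = probe without PAD4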
Fam108B counter = mouse Fam108B serine hydrolase inhibitors, primary screen, counter-screen for RBBP9 inhibitor project, biochemical, fluorescence polarization. recombinant Fam108B, FP-Rh probe fluorescence polarization. inhibition, % at 9.51 µM. 0.33% of 300,000 active;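 active means inhibition above the screen mean inhibition plus 3 SD, computed separately per campaign, cut at about 18% in these data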;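 further: inhibitors lower polarization as less probe binds the enzyme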
PME-1 inh = PME-1 inhibitors via competitive probe labeling, primary screen, biochemical, fluorescence polarization, FP-Rh probe, HTS; recombinant PME-1; inhibition, % at 5.9 µM; 0.53% of 320,000 active; AID 2130, 2009;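 active means inhibition above the campaign mean of all compounds plus 3 SD, cut at about 26% in these data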;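 further: competitive labeling of PME-1 active site by serine hydrolase directed probe; 0% = PME-1 with DMSO and 100% = wells lacking PME-1 enzyme; inhibitors block probe labeling so polarization falls and inhibition rises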
PAD4 FP conf = human PAD4 inhibitors, confirmation, biochemical, fluorescence polarization | 28% of 1,200 active | shares compounds with PAD4 inh | inhibition, % at 6.36 µM | recombinant PAD4, RCA probe fluorescence polarization;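 active means mean inhibition across replicates above the hit cutoff set by the earlier primary screen, cut at about 15% in these data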;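 further: inhibitors block active-site labeling by the probe so polarization falls; 0% = PAD4 with probe and DMSO and 100% = probe without PAD4 enzyme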
Active calls of the source: *; . = not tested or not shown. An excerpt weighted towards active compounds, which were near 1.8% of everything screened.

SMILES	LYPLA1 inh	GSTO1 counter	LYPLA2 counter	PAD4 inh	Fam108B counter	PME-1 inh	PAD4 FP conf
O=c1oc(-c2ccc(O)c(O)c2)cc2cccc(O)c12	.	.	.	-3	.	.	.
O=C(O)C1=NN(c2ccccc2)C(=O)CC1	5	6	3	-6	0	-3	.
C/C(=C\C(=O)c1ccc(F)cc1)Nc1ccc(N2CCOCC2)cc1	1	8	4	39*	12	2	7
COc1ccc(Nc2nnc(SC(C(=O)Nc3cc(C)ccc3C)c3ccccc3)s2)cc1 (centres undefined)	-3	2	0	-2	5	0	.
Cc1ccc(C(=O)NC(=S)N2CCN(c3ccc([N+](=O)[O-])cc3)CC2)cc1	-4	4	4	-5	-1	4	.
CC(=O)Nc1cccc(CNCc2cccc(NC(C)=O)c2)c1	-1	2	0	-4	-2	3	.
Cc1cccc(OCC(=O)NCC(=O)N/N=C/c2cc(Br)cc(Br)c2O)c1	-3	7	-10	-2	3	0	.
COc1cccc(NC2=C(NCCO)C(=O)c3ccccc3C2=O)c1	6	12	15	-6	1	5	.
COC(=O)c1cnn(-c2ccccc2)c1/C=N/NC(=S)Nc1ccccc1	-2	6	1	-4	0	-11	.
Cc1ccc(NC(=O)CCc2nnc3ccc(N4CCC(C)CC4)nn23)nc1	-2	-1	0	-4	3	-4	.
Cc1oc2ccc(O)cc2c1C(=O)c1ccc(Br)cc1	-2	-4	-5	-4	-2	-2	.
Oc1ccccc1N1CCN(C(c2ccccc2)c2ccccc2)CC1	-3	7	-5	-1	4	-4	.
c1ccc(C2=NNC(=NC3CC3)SC2)cc1	0	2	8	22*	3	2	1
Cc1cc(=O)[nH]c(NN)n1	0	0	9	16*	-5	-7	7
CCOC(=O)N1CCC(NC(=O)c2cc(COc3ccccc3SC)on2)CC1	-3	0	7	-1	0	-1	.
CC(=O)Nc1ccc(SCC(=O)c2ccc(Br)s2)cc1	-3	12	-3	35*	3	-4	12
COc1ccccc1C1c2ccc3ccccc3c2Oc2ncn(CCN(C)C)c(=N)c21 (centres undefined)	-3	1	1	19*	-3	-3	1
O=C(O)c1ccccc1NS(=O)(=O)c1cccc(-n2sc3ccccc3c2=O)c1	-1	-95	-6	43*	7	0	33*
CCN(CC)c1ccc(C(=O)c2ccccc2C(=O)O)c(O)c1	13	10	13	21*	9	9	26*
CC1(C)Cc2ccccc2C(CSc2ccccc2C(=O)O)=N1	-4	12	0	20*	3	-4	20*
CC12CCC(C(=Nc3ccc(N=C4C(=O)C5(C)CCC4C5(C)C)cc3)C1=O)C2(C)C	2	8	4	45*	3	9	-3
O=C(/C=C/c1cccc(C(F)(F)F)c1)OCC(=O)N1CCN(c2ccccc2)CC1	.	.	.	-1	.	.	.
COC(=O)Cn1c(=NC(=O)c2ccc(S(=O)(=O)N3CCOCC3)cc2)sc2cc(S(N)(=O)=O)ccc21	13	-4	0	-4	-7	2	.
CCN(CC(=O)Nc1ccc(OC)cc1)C(=O)c1ccc(N2C(=O)CCC2=O)cc1	2	.	5	0	.	-1	.
Cc1ccc(Cl)cc1-c1ccc(C=Nc2ccc(N3CCOCC3)cc2)o1	-2	2	6	7	2	1	.
SMILES	LYPLA1 inh	GSTO1 counter	LYPLA2 counter	PAD4 inh	Fam108B counter	PME-1 inh	PAD4 FP conf
CC[n+]1c(C)sc2cc(OC)ccc21	3	11	7	17*	3	-8	13
C#CCOCCOCCOCCNc1nc(N2CCN(C(=O)[C@H](CCC(=O)O)n3cc(C(N)[C@H](C)CC)nn3)CC2)nc(N2CCN(C(=O)[C@H](Cc3cc4ccccc4[nH]3)n3cc(C(N)[C@H](C)CC)nn3)CC2)n1 (some centres undefined)	0	4	2	27*	3	-2	10
O=C(O)c1ccccc1Sc1c([N+](=O)[O-])cc(C(F)(F)F)cc1[N+](=O)[O-]	2	36*	1	45*	5	-2	26*
Cc1cc(O)c(C=Nc2ccc(N3CCOCC3)cc2)c(C)c1Cl	2	3	1	28*	-7	0	2
O=C(NCc1nnc(SCC(=O)N2CCCCCC2)o1)c1ccccc1F	0	4	1	-1	-3	2	.
CS(=O)c1ccc(-n2c(=O)n(Cc3ccccc3)c(=O)c3[nH]cnc32)cc1 (centres undefined)	-1	-1	2	-2	0	-1	.
O=C(N/N=C/c1cn(-c2cccs2)nc1-c1ccccc1)c1ccccc1O	-35	-29	-42	27*	-37	-30	-3
CCOC(=O)[C@H]1[C@H]2COc3cc(OC)ccc3[C@@H]2N2C(=O)c3cc(C)ccc3NC(=O)[C@@]12C	-3	2	-10	16*	4	5	9
CCNC(=S)Nc1cccc(S(=O)(=O)NC2=NCCC2)c1	-5	-2	2	-5	-3	2	.
COc1ccc(S(=O)(=O)Nc2ccccc2C)cc1	-1	-4	-1	75*	-1	-14	3
COc1ccccc1C1=CN(Cc2ccccc2)CCC1=O	.	.	.	6	.	.	.
Nn1c(SCC(=O)Nc2nc3ccccc3s2)nncc1=O	0	17	-4	22*	5	3	39*
CC(C)(C)NC(=O)C(c1ccc(O)cc1)N(C(=O)CCC(=O)Nc1ccccn1)c1ccc(F)cc1 (centres undefined)	4	1	3	-1	-2	1	.
O=C(Nc1ccccc1)c1cc(S(=O)(=O)NCc2ccncc2)ccc1Cl	0	0	7	0	1	7	.
Cc1ccc(NC(=O)C2CCCN2C(=O)OCc2ccccc2)c(O)c1 (centres undefined)	0	-4	3	3	-2	-5	.
N#CCCn1cc(C=O)c(-c2cccs2)n1	5	8	-4	-2	-4	2	.
COC/C=C/C1=CC2=CC(=O)C(C)(OC(=O)c3cnc4ccccc4n3)C(=O)C2=CN1CC(C)C (centres undefined)	0	32	4	19*	-1	1	-1
CCCCCCn1nc(C(=O)N(CCCC)c2c(N)n(CCC)c(=O)[nH]c2=O)c2ccccc2c1=O	.	.	.	-4	.	.	.
CCC(CN(C)C)Oc1cc(NCc2ccccc2)c2ncn(C(C)C)c2c1 (centres undefined)	.	.	.	38*	.	.	-9
